Compounds with a hit are over-represented: about 5.9% of the library has one in this group of screens.
HSP90 refold inh = blocks HSP90-mediated luciferase refolding in reticulocyte lysate; Rabbit reticulocyte lysate, luciferase refolding luminescence, 3 h; inhibition, % at 5.6 µM; 290,000 tested, 0.91% active;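 active = inhibition above the screen-wide mean plus 3 SD, computed separately per campaign, cut at about 16% in these data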;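 note: 0% = DMSO wells and 100% = 60 µM geldanamycin wells; inhibitors lower the luminescence because luciferase stays unfolded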
FXN GAA850 act = activators of GAA850 frataxin (FXN) promoter; HEK293 lucGAA850 FXN promoter luciferase reporter, 24 h; percent of 10 µM SAHA response; activation, % at 6 µM; 360,000 tested, 0.56% active; AID 540364;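 active = activation above the average of all compounds screened plus 3 SD, cutoff fixed separately per campaign, cut at about 7.5% in these data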;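 note: 0% = DMSO wells and 100% = 10 µM SAHA wells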
AHR activator = activators of human aryl hydrocarbon receptor | AHR-responsive luciferase reporter cells, luminescence | activation, % at 5 µM | 320,000 tested, 2.5% active; in the data active = activation above about 47%;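 note: 0% = vehicle wells and 100% = reference agonist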
HSF-1 act = increases HSF-1 driven luciferase reporter signal. NIH3T3-HGL HSF-1 luciferase reporter, MG132, 8 h; 100% = twice DMSO control signal. activation, % at 9 µM. 300,000 tested, 1.7% active;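 active = mean replicate activation of at least 50% with a set share of replicates each reaching 50%; inconclusive = only one of those two conditions met; inactive = mean below 50% and too few replicates reaching it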;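 note: 0% = median of the neutral control wells and 100% = twice that signal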
NR0B1 inh = inhibits human nuclear receptor DAX1 | 340,000 tested, 0.99% active | inhibition, % at 6.75 µM | HEK293 Gal4-DAX1 luciferase reporter, luminescence | P51843;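 active = inhibition above the mean over all tested compounds plus 3 SD, cut at about 4.2% in these data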;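 note: 0% = DAX1-transfected cells with DMSO and 100% = empty-vector control cells with DMSO; inhibition shows as a rise in luminescence from relieved DAX1 repression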
HSF1 inh = HSF1 inhibition; NIH3T3-HGL HSE-luciferase, MG132-induced, luminescence 8 h; active compounds read low; AID 2098; activity change, negative = inhibition, % at 7.5 µM (by protocol); 300,000 tested, 0.77% active;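 active = more than half of replicate wells show activity change below -50%, luminescence cut by over half; inconclusive = some wells, but at most half, below -50%; inactive = no replicate well below -50%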;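 note: luciferase reports HSF-1 transcriptional activity via heat shock element; 0% = median of DMSO wells and -100% = zero luminescence signal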
GAA30 FXN cntr = GAA30 FXN promoter activation counter-screen; shares compounds with FXN GAA850 act; HEK293 lucGAA30 FXN promoter luciferase, 24 h; DMSO = 0%, 5 µM ipriflavone = 100%; activation, % at 6 µM; 1,900 tested, 66% active;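 active = mean activation above the mean of solvent-only control wells plus 3 SD, cut at about 22% in these data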;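 note: counterscreen of GAA850 promoter hits where activity marks nonselective or luminescence artifacts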
FXN GAA850 conf = GAA850 FXN promoter activation confirmation; activation, % at 6 µM; HEK293 lucGAA850 FXN promoter luciferase reporter, 24 h; 100% = activation by SAHA; shares compounds with FXN GAA850 act; AID 588351; 1,900 tested, 86% active;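 active = mean activation above a set limit taken from the primary screen, cut at about 8% in these data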;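 note: 0% = DMSO wells and 100% = 10 µM SAHA wells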
* hit, by the source's call; ? = inconclusive; nt = no result shown.

SMILES	HSP90 refold inh	FXN GAA850 act	AHR activator	HSF-1 act	NR0B1 inh	HSF1 inh	GAA30 FXN cntr	FXN GAA850 conf
O=C(c1ccc(-c2cccc(Cl)c2Cl)o1)N1CCOCC1	-3	8.8*	16	?	2	16	108*	39*
COc1ccc(N2C(=O)NC(NC(=O)C(C)(C)C)(C(F)(F)F)C2=O)cc1 (stereo not given)	-5	9.2*	0	-8	-1	-13	-1	8.2*
Cn1ccnc1C(O)c1ccc(OCc2ccccc2)cc1 (stereo not given)	-2	7.7*	3	10	2	10	58*	18*
CN(C)C(=O)C(=O)c1c(-c2ccccc2)cc2ccccn12	-2	3	-4	11	1	-7	nt	nt
Cc1ccc(S(=O)(=O)N(CC(=O)NC2CC3CCC2C3)c2ccccc2)cc1 (stereo not given)	nt	-1	nt	nt	0	nt	nt	nt
Oc1csc(Cc2nc(-c3ccc(Br)cc3)cs2)n1	-7	7.6*	78*	nt	2	nt	96*	38*
CC[C@@]12C(=O)N(c3cccc(F)c3)C(=O)N1[C@H](c1ccc(Br)cc1)[C@@H]1C(=O)N(C(C)(C)C)C(=O)[C@@H]12	nt	15*	2	20	-1	19	26*	13*
COc1cccc(C(=O)CC(=O)C(=O)Nc2cc(OC)ccc2OC)c1	-6	1	8	-2	-2	7	nt	nt
NC(Cc1ccc(C(F)(F)F)cc1)c1csc(NC(=O)Nc2ccccc2Cc2ccccc2)n1 (stereo not given)	nt	15*	nt	nt	nt	nt	20	15*
CCOC(=O)CCCNC(=O)COC(=O)[C@@H]1CCCN1S(=O)(=O)c1ccc(Cl)cc1	0	2	8	6	0	-7	nt	nt
COc1ccc(/C=N\NC(=O)c2sccc2C)cc1Cn1nc(C)cc1C	3	8.1*	57*	41	3	49	42*	22*
Nc1nc2c(s1)CCc1ccccc1-2	11	2	13	-16	-1	3	nt	nt
COc1ccc(C(CNC(=O)c2ccc(S(=O)(=O)Nc3cccc(C)c3C)cc2)N2CCOCC2)cc1 (stereo not given)	nt	0	nt	nt	0	nt	nt	nt
CC(=O)N(\C=C/C=C/C=C1\Sc2ccccc2C1=O)c1ccccc1	-2	6	22	11	1	7	nt	nt
COC(=O)[C@@]1(C)[C@H]2C(=O)N(Cc3ccccc3)C(=O)[C@H]2[C@H]2CN=C(SCc3ccc(C)cc3)N21	nt	10*	nt	nt	0	nt	32*	12*
O=C1Nc2ccc(Br)cc2/C1=C/C(=O)c1ccc2c(c1)OCO2	4	11*	70*	0	1	-1	14	9.9*
CCCC12CN3CC(C)(CN(C1)C3c1ccc(OC)cc1)C2=O (stereo not given)	1	2	0	-6	0	-11	nt	nt
Clc1ccccc1CSc1ncn(-c2ccccc2)n1	-1	8.4*	68*	67*	4	42	104*	35*
CCCc1cc(C(=O)Cc2ccccn2)c(O)cc1O	-2	-1	35	-10	2	-5	nt	nt
OCC[C@@H]1C[C@H](O)[C@@H](O)[C@@]2(CCCO2)O1	nt	2	1	1	1	-5	nt	nt
CCCCC(=O)Nc1cccc(NC(=O)c2cccc([N+](=O)[O-])c2)c1	-1	2	10	-7	0	-3	nt	nt
COc1cc(F)ccc1-c1csc(C(O)(c2ccccc2)C(F)(F)F)n1 (stereo not given)	nt	4	nt	nt	nt	nt	nt	nt
O=C1[C@H]2[C@@H](c3ccc(Cl)cc3)N3C(=O)N(c4cccc(Cl)c4)C(=O)[C@@]3(Cc3ccccc3)[C@H]2C(=O)N1C1CCCCC1	nt	8.2*	-3	-46	1	-30	-10	0
COc1ccc2nc(N/C(N)=N/C(=S)Nc3ccccc3)nc(C)c2c1	0	3	-5	nt	-1	nt	nt	nt
O=c1[nH]c2ccccc2nc1/C=C(\O)c1cccs1	-4	11*	48*	34	2	20	116*	41*
SMILES	HSP90 refold inh	FXN GAA850 act	AHR activator	HSF-1 act	NR0B1 inh	HSF1 inh	GAA30 FXN cntr	FXN GAA850 conf
[O-][n+]1onc2c1CCc1nnccc1-2	-2	2	4	4	0	-13	nt	nt
Cc1cccc(N2C(=O)N3[C@H](c4ccc(Br)cc4)[C@@H]4C(=O)N(C(C)(C)C)C(=O)[C@@H]4[C@]3(Cc3ccc(Cl)cc3)C2=O)c1	5	10*	2	-10	2	0	18	17*
COc1cc(NC(=NS(=O)(=O)c2ccccc2)c2ccccc2)ncn1	nt	4	nt	nt	3	nt	nt	nt
N#Cc1sc2nc(N3CCCCC3)c3c(c2c1N)CCCC3	-1	7.6*	1	4	-1	6	18	17*
CC(C)CN(C(=O)C(c1ccccc1)c1ccccc1)c1c(N)n(CC(C)C)c(=O)[nH]c1=O	4	7.9*	1	4	0	-5	13	5
CC(C)(C)C(=O)NC(=S)NNC(=O)c1ccc(-c2ccccc2)cc1	-3	0	3	-17	0	-17	nt	nt
Cc1ccc(Nc2ncccc2C(N)=O)cc1[N+](=O)[O-]	0	10*	2	43	3	22	100*	27*
CCOc1ccc(/C=C(\C#N)C(=O)c2c(C)[nH]c3ccccc23)cc1OC	4	2	8	11	-1	0	nt	nt
Cn1c(CCN2CCN(c3ccccn3)CC2)nc2cc(NS(=O)(=O)c3ccccc3)ccc21	-6	1	5	13	0	7	nt	nt
CCN(C(=O)COC(=O)Cn1c(C)csc1=O)c1c(N)n(Cc2ccccc2)c(=O)[nH]c1=O	nt	-2	1	-36	0	-18	nt	nt
Nc1nc(N)nc(-c2cccc(Br)c2)n1	nt	5	nt	nt	3	nt	nt	nt
NC(=O)C1CC(=O)N(c2ccc(OCc3ccc(Cl)cc3)cc2)C1 (stereo not given)	-2	8.3*	0	27	1	17	74*	25*
COc1ccc(-c2nc(Cn3c(SCc4cccc(F)c4)nc4ccncc43)c(C)o2)cc1OC	-2	12*	27	18	-1	11	19	4
CC(=O)Nc1sc(N/N=C/c2ccc(O)cc2)nc1-c1ccc(C)cc1	-3	1	8	8	-1	-3	nt	nt
CCOC(=O)C1CCN(C2=NC(=O)/C(=C/c3ccc(OC)c(OC)c3)S2)CC1	-1	4	0	18	-2	12	nt	nt
